Laboratory results as given in PubChem BioAssay (NCI).
Compounds without any hit were thinned out: in the full panel of roughly 83,000, 20% have a hit.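 Percent growth is the endpoint: 0 to 100 indicates growth inhibition (40 means 60% inhibition), 0 means no net growth, and negative values indicate cell death.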 A number with no mark means an inactive call. Activity calls are given as the source filed them. The calls were made as follows: active = growth percent below 10; inactive = the rest.

Key:
Assay in all cases: NCI-60 one-dose screen, 48 h (100 = growth as untreated, 0 = no growth, -100 = all killed)
Conditions in all cases: 10 µM unless noted
[1] = system: NCI-H23 lung
[2] = system: NCI-H226 lung
[3] = system: NCI-H322M lung
[4] = system: HOP-62 NSCLC
[5] = system: NCI-H460 lung
[6] = system: HOP-92 NSCLC
[7] = system: NCI-H522 lung
[8] = system: A549/ATCC NSCLC
[9] = system: 786-0 renal
[10] = system: COLO 205 colon
[11] = system: DU-145 prostate
[12] = system: K-562 leukemia
[13] = system: MALME-3M melanoma
[14] = system: MDA-MB-231 breast
[15] = system: RXF 393 renal
[16] = system: SF-268 CNS
[17] = system: SF-295 CNS
[18] = system: SF-539 CNS
[19] = system: UACC-257 melanoma
[20] = system: M14 melanoma

SMILES	growth [1]	growth [2]	growth [3]	growth [4]	growth [5]	growth [6]	growth [7]	growth [8]	growth [9]	growth [10]	growth [11]	growth [12]	growth [13]	growth [14]	growth [15]	growth [16]	growth [17]	growth [18]	growth [19]	growth [20]
O=C(C1CCCCC1)[C@@H]1[C@]2(C(=O)NC3CCCCC32)[C@@H]2CCCN2[C@@]12C(=O)NC1CCC(Cl)CC12 (stereo not given in full)	-81.4% [100 µM] (active)	-55.1% [100 µM] (active)	-95.1% [100 µM] (active)	-73.2% [100 µM] (active)	-77.2% [100 µM] (active)	-89.9% [100 µM] (active)	-81.7% [100 µM] (active)	-82.9% [100 µM] (active)	-80.8% [100 µM] (active)	-80.8% [100 µM] (active)	-98% [100 µM] (active)	-66% [100 µM] (active)	-66.4% [100 µM] (active)	-71.7% [100 µM] (active)	-66.6% [100 µM] (active)	-77.4% [100 µM] (active)	-92.5% [100 µM] (active)	-93.3% [100 µM] (active)	-77.8% [100 µM] (active)	-83.2% [100 µM] (active)
CCOC(=O)c1ccccc1-c1c2ccc(=[N+](C)C)cc-2oc2cc(N(C)C)ccc12	93%	19.5%	12.6%	6.81% (active)	3.9% (active)	-19.3% (active)	14.2%	12%	20.5%	-46.6% (active)	25.3%	10.2%	28.2%	11.7%	18.4%	20.8%	-26.9% (active)	-5.48% (active)	5.13% (active)	13.5%
O=C(Cc1ccc(NC(=O)c2cccc(Cl)c2)cc1)NCc1ccccc1	73.2%	87%	73.9%	46.6%	28.8%	72.2%	55.1%	43.9%	53.6%	39.3%	86.1%	13.9%	61.3%	60.8%	65%	61.7%	41.3%	36.7%	69.1%	18.7%
CN(CCCNC(=O)CCOCCOCCOCCNC(=O)Cc1ccc2ccc3cccc4ccc1c2c34)CCCNc1cc(-c2ccc3ccccc3c2)nc2ccccc12	-82.9% (active)	-47.1% (active)	-88.4% (active)	-90.4% (active)	-82.6% (active)	-88.2% (active)	-59% (active)	-33.9% (active)	-85.6% (active)	-87.7% (active)	-95.8% (active)	-88.3% (active)	-69.6% (active)	-70.7% (active)	-37.7% (active)	-82.9% (active)	-71.1% (active)	-98.6% (active)	-70% (active)	-89.7% (active)
O=C(CCSc1nnc2n(Cc3ccccc3)c(=O)c3c4c(sc3n12)CCCC4)N1CCN(c2ccccc2)CC1	102%	100%	99.8%	103%	102%	94%	104%	104%	102%	102%	111%	113%	95.4%	109%	108%	93%	96%	100%	101%	96.2%
C/C(=N\O)c1ccc(NC(=O)CSc2nnc(-c3cc(-c4ccc(S(C)(=O)=O)cc4)nc4ccccc34)n2-c2ccccc2)cc1	99.2%	90.3%	91.7%	98.7%	90.4%	80.7%	82.2%	81.3%	93.9%	102%	92.6%	73.4%	94.4%	76.9%	98.7%	77.4%	99.4%	83.4%	99.1%	93%
O=C(O)c1cn(C2CC2)c2cc(N3CCN(C(=O)Nc4nc(-c5ccc(Br)cc5)cs4)CC3)c(F)cc2c1=O	12.4%	18.9%	6.95% (active)	21.8%	10.4%	-8.59% (active)	5.78% (active)	14.3%	27.3%	24.2%	17%	18%	29.3%	28.9%	25.2%	24.2%	19.5%	23.6%	3.57% (active)	23.7%
NC(N)=NS(=O)(=O)c1ccc(NC2=C(I)C(=O)c3ncccc3C2=O)cc1	89.9%	86.7%	109%	111%	103%	115%	81%	106%	110%	112%	105%	94.2%	103%	92.7%	108%	90.5%	103%	97.4%	97.1%	111%
CNC(C)[C@H]1CCC2C3CC=C4C(=O)[C@@H](NC(=O)C=C(C)C)CC[C@]4(C)C3CC[C@@]21C (stereo not given in full)	30.1%	46.5%	13.9%	-4.38% (active)	-24.6% (active)	9.2% (active)	58.5%	30.3%	3.96% (active)	-82.4% (active)	52.9%	-62.1% (active)	-52.2% (active)	-12.4% (active)	-59% (active)	-15.7% (active)	-8.38% (active)	-92.5% (active)	-30.8% (active)	-53.7% (active)
Cn1c2c(c3ccc(Cl)c(Cl)c31)C(C#N)C(C)(C)NC2=O (stereo not given)	97.6%	59.4%	91.4%	90.7%	91%	72.8%	55.8%	89.5%	69.3%	92.2%	106%	74.5%	90.4%	81.1%	76.4%	99.6%	76.1%	86.2%	77.4%	90.3%
CCN(CC)CCN1C(=O)c2cccc3c(/C=C/CN4C(=O)c5cccc6cccc(c56)C4=O)ccc(c23)C1=O	98.1%	92.7%	97.4%	89.5%	98.7%	88.1%	97.9%	98.8%	-9.45% (active)	80.7%	106%	19.7%	91.9%	95.5%	74.2%	93.5%	108%	92.5%	109%	105%
N#C/C(=C\c1ccc(-c2cccc(C(F)(F)F)c2)o1)c1ccccc1	79.7%	77.4%	86%	88.1%	97.1%	87.5%	84.6%	94.3%	99.9%	101%	102%	87.1%	96.4%	74.4%	101%	107%	89.1%	95.6%	103%	84.5%
O=S(=O)(NCCNc1nccc(-c2c(-c3cccc(O)c3)nc3occn23)n1)c1ccc(Br)cc1	53.2%	37.1%	42.3%	45.2%	31.2%	33.2%	24.5%	20.9%	45.8%	18.4%	44.8%	17.2%	15%	34.7%	28.8%	40.8%	78.3%	48.7%	20.8%	17.8%
O=C(CC(=O)Nc1cccc(C(=O)O)c1)Nc1cccc(C(=O)O)c1	107%	112%	105%	88.3%	100%	99.7%	78%	85.8%	98%	100%	121%	111%	104%	104%	111%	104%	106%	90.5%	97.7%	96.6%
CN(CCCNC(=O)Cc1ccc2ccc3cccc4ccc1c2c34)CCCNc1cc(-c2ccc3ccccc3c2)nc2ccccc12	-82.1% (active)	-39.5% (active)	-83.2% (active)	-85.9% (active)	-73.9% (active)	-88.8% (active)	-42.9% (active)	1.17% (active)	-80.2% (active)	-77.3% (active)	-90.7% (active)	-82.8% (active)	-57.7% (active)	-75.2% (active)	-24.1% (active)	-77.6% (active)	-36% (active)	-96.1% (active)	-70% (active)	-74.4% (active)
